# Compounds with a hit are over-represented: about 2.1% of the library has one in this group of screens.
# p53 reactivator: mutant p53 re-activation in reporter cells. Potency, µM (highest dose often 92.2 µM), for the others: at the highest dose activity change, positive = activation, hits mostly activators. 320,000 compounds, 0.063% hits. H1299 p53-A138V BP100-luciferase reporter, luminescence, 24 h; note: potency is the fitted concentration of half-maximal effect; % of control where 0% means no effect; nearly all actives have a fitted effect of over 45% in size
#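 H1299 (p53-null), stable ts p53-A138V + BP100-Luc; 1000 cells/well, Opti-MEM/10% FBS; cpd 4 pt, 1:5; 24 h, 37 deg C, 5% CO2; detection reagent 10 min RT; luminescence.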
# ClpP mod: qHTS Assay for Activators of ClpP | AID 651965, 2013 | 340,000 compounds, 1.9% hits | Potency, µM (series often up to 57.5 µM), without a hit: top-dose activity change, negative = active | ATP-dependent Clp protease proteolytic subunit (Bacillus subtilis (strain 168)), P80244 | purified B. subtilis ClpP, FRET peptide cleavage, 20 min; active = well fitted falling curve with a large enough effect; inconclusive = small, poorly fitted or top-dose-only effect; inactive = no such curve, though single readings can be large or run the other way; note: potency is the fitted concentration of half-maximal effect; the source files actives as falling curves though it sought activators and does not explain the sign; nearly all actives have a fitted effect of over 65% in size
# Target sequence (P80244 whole entry, looked up): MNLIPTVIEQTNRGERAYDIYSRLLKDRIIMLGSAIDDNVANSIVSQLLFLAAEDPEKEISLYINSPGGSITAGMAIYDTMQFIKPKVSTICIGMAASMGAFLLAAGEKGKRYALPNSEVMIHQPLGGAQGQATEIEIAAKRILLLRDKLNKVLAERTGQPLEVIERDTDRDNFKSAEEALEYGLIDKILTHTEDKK
#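 ClpP 10 microg/mL final, pH 8 Tris/KCl buffer with BSA, glycerol, Tween-20; compound pinned in; FRET-FV substrate; RT 20 min; Ex320/Em430; ΔFRET vs ADEP 5.8 microM, DMSO, no enzyme.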
# B2AR arrestin: beta2AR (human) beta-arrestin recruitment activity; P07550; beta-arrestin recruitment to beta2AR, cell-based reporter; Potency, µM (top dose mostly 46.1 µM), for inactives: at the top dose activation, actives largely listed as activators; 330,000 compounds, 0.02% hits; AID 492947;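 note: potency is the fitted concentration of half-maximal effect; 0% = DMSO controls and full agonism = EC100 isoproterenol or metaproterenol; nearly all actives have a fitted effect of over 65% in size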
# Target sequence (P07550 whole entry, looked up): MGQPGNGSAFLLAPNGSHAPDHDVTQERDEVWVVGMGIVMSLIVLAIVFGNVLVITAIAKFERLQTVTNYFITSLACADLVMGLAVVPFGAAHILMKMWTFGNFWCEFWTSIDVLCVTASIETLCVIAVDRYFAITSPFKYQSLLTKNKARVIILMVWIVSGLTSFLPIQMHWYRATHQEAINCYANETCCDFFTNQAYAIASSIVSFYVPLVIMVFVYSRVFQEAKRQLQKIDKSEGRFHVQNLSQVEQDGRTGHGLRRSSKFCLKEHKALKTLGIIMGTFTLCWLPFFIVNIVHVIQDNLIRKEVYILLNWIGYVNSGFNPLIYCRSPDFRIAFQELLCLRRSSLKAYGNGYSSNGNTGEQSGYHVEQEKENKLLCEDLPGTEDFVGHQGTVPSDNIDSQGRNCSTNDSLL
# Mito fusion yeast: blocks mitochondrial division or promotes mitochondrial fusion | Potency, µM (top dose mostly 46.1 µM), without a hit: at the highest dose growth rescue (activation), most hits filed as activators | 320,000 compounds, 0.23% hits | S. cerevisiae fusion-defective mutant growth rescue, CellTiterGlo 48 h; note: potency is the fitted concentration of half-maximal effect; % of control where 0% means no effect; nearly all actives have a fitted effect of over 45% in size
#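 Read-out: ATP-based luminescence (CellTiterGlo, 10 min ambient) reporting growth of fusion-defective ts yeast after 48 hours at 37C on glycerol/ethanol YPEG medium in the presence of compound.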
# uPA generation: cell surface uPA generation inhibition | cell surface uPA generation assay, qHTS | Potency, µM (titrated, usually from 38.3 µM), without a hit: at the top dose activity change, negative = inhibition, actives largely listed as inhibitors | 330,000 compounds, 0.31% hits; active = well fitted inhibition curve with a large enough effect; inconclusive = small, poorly fitted or top-dose-only effect; inactive = no such curve, though single readings can be large or run the other way; tested in mouse RAW 264.7 cells; note: potency is the fitted concentration of half-maximal effect; % is set by controls: 0 for no effect and ±100 for the full control effect; nearly all actives have a fitted effect of over 55% in size
# Giardia kill: kills Giardia lamblia; Giardia lamblia trophozoite viability; activity change, % at 7.66 µM, hits read low; 340,000 compounds, 0.15% hits; AID 540267; in the data active = activity change below about -80%; inconclusive = between about -30% and that limit;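 note: parasites exposed to compound for two days anaerobically before the ATP read; % is set by controls: 0 for no effect and ±100 for the full control effect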
#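 Viability, read as ATP luminescence: trophozoites at 100 cells/well, compound added, 48 hrs anaerobic at 37 deg C, then 15-30 min room-temperature development before reading.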
# * hit, by the source's call; u = inconclusive; x = no result shown. Unless noted, calls come from the whole dose curve; as a rule, active = well fitted curve in the direction sought with a large enough effect; inconclusive = small, poorly fitted or top-dose-only effect, or another doubt; inactive = no such curve, though single readings can be large; an effect the other way counts as inactive or inconclusive.
SMILES,p53 reactivator,ClpP mod,B2AR arrestin,Mito fusion yeast,uPA generation,Giardia kill
COc1cc(C(=O)NCC(c2cccs2)S(=O)(=O)c2ccc(F)cc2)cc(OC)c1OC (centres undefined),x,-1%,x,x,x,x
CCOC(=O)CSc1nnc(-c2ccccc2NC(=O)c2ccccc2)o1,-11%,-25%,0%,1%,-1%,2
CCOC(=O)c1cc2c(=O)n3ccccc3nc2n(CCOC)c1=NC(=O)C(C)(C)C,-1%,18µM*,-1%,3%,1%,15
Cc1cc(C)cc(NC(=O)c2oc3ccccc3c2COc2ccccc2)c1,9%,25µM*,-4%,8%,-5%,11
O=C(c1cccc2ccccc12)N1CCN(S(=O)(=O)c2ccccc2)CC1,x,1%,x,x,x,3
CCCOC(=O)C1=C(C)NC2=C(C(=O)CCC2)C1c1cccs1 (centres undefined),-4%,u,-1%,1%,x,6
CC(NC(=O)c1ccccc1[N+](=O)[O-])C1CC2CCC1C2 (centres undefined),u,25µM*,0%,-1%,5%,5
CC(C)c1onc(C(=O)N2CCN(C(c3ccccc3)c3ccccc3)CC2)c1[N+](=O)[O-],-6%,-3%,0%,1%,3.2µM*,-4
O=C(CSc1nc(=O)[nH]c2c1CCC2)NCc1ccc(Cl)cc1,x,-7%,x,x,x,x
CCS(=O)(=O)CCn1c([N+](=O)[O-])cnc1C,2%,0%,1%,-6%,1%,-86*
ClC(Cl)c1nnc(-c2ccccc2)c(-c2c[nH]c3ccccc23)n1,-8%,25µM*,0%,5%,-9%,-19
O=C(Nc1ccccc1N1CCN(C(=O)c2ccc(Cl)cc2)CC1)c1ccc2c(c1)OCO2,-21%,-9%,0%,13µM*,-1%,-11
CCOc1ccc2nc(NCCNC(=O)CC)c(C#N)cc2c1,-3%,u,-1%,5%,-3%,6
Cc1ccc(OCc2nc(-c3ccc(C(=O)N4CCN(c5ccccc5F)CC4)cc3)oc2C)cc1,x,1%,x,x,x,x
Cc1ccc2c(c1)c1c3n2CCN(CCC#N)C3CCC1 (centres undefined),x,-7%,x,x,x,x
O=C(Nc1ccncc1)c1ccc2ccccc2c1,9%,22µM*,0%,4%,-2%,14
Cc1ccc(NC(=O)C2CCCN(c3ncnc4c3nc3n4CCCCC3)C2)c(Br)c1 (centres undefined),x,1%,x,x,x,x
CCOC(=O)c1cc2c(=O)n3ccccc3nc2n(Cc2ccco2)c1=NC(=O)c1ccc(C)c(C)c1,x,4%,x,x,x,x
CC(=O)c1ccc(NC(=O)CCc2c(C)nc3ncnn3c2C)cc1,22%,28µM*,-1%,-2%,8%,9
CN1CCN(c2nc3cc(C(F)(F)F)ccc3n3cccc23)CC1,x,-20%,x,18µM*,-12%,-8
O=C(/C=C/c1cccc(O)c1)c1ccc(N2CCOCC2)cc1,u,-1%,0%,-1%,10µM*,-25
COc1ccc(OCc2ccc(-c3nc(C#N)c(N4CCC(C)CC4)o3)o2)cc1,x,25µM*,x,x,x,x
Cc1ccc(C)c(NC(=O)Cn2cc(S(=O)(=O)c3ccc(F)cc3)c(=O)c3cc(F)ccc32)c1,x,1%,x,x,x,x
COc1ccc2[nH]c(=O)c(C(c3nnnn3C3CCCCC3)N3CCN(C)CC3)cc2c1 (centres undefined),-7%,32µM*,0%,2%,x,-7
COc1ccc(CCNC(=O)c2cnc3sc(N4CCOCC4)nn3c2=O)cc1OC,x,-19%,x,x,x,x
SMILES,p53 reactivator,ClpP mod,B2AR arrestin,Mito fusion yeast,uPA generation,Giardia kill
CCC(C)n1nccc1NC(=O)C(C)OC(=O)c1cc2ccccc2[nH]1 (centres undefined),-3%,28µM*,0%,-1%,3%,-19
CN1C(=O)c2ccccc2N(C)C1c1cccs1 (centres undefined),3%,20µM*,-1%,2%,-4%,14
N#Cc1nc(-c2ccco2)oc1NCCc1ccccc1,-2%,28µM*,0%,15%,-8%,-2
CC(C)NC(=O)C1(C)CN(S(C)(=O)=O)CC(=O)N1Cc1ccc2c(c1)OCO2 (centres undefined),x,0%,x,x,x,x
O=C(O)C1Cc2[nH]cnc2C(c2ccccc2O)N1 (centres undefined),3%,28µM*,0%,0%,2%,5
COc1ccc(CN2C(=O)C(CC(=O)NCCc3ccccn3)CC(C(=O)N3CCCCCC3)=C2C)cc1 (centres undefined),x,1%,x,x,x,x
CCCCNc1nc2c(-c3cccc(Br)c3)nnn2c2ccccc12,x,-8%,x,x,x,x
Nc1ccccc1/C=C/c1ccnc2ccccc12,x,1%,x,x,x,x
COc1nc(C)ccc1-c1noc(-c2ccccn2)n1,u,-3%,0%,-1%,x,5
COc1ccc(Cl)cc1NC(=O)c1cc(C)nc2c1c(C)nn2-c1ccccc1,x,0%,x,x,x,x
CCOc1ccc(N2CC(C(=O)Nc3ccccn3)CC2=O)cc1 (centres undefined),-3%,x,0%,-1%,-2%,4
Nc1c(C(=O)Nc2ccc3c(c2)OCCO3)nnn1Cc1ccc(F)cc1,26%,11µM*,0%,13%,-10%,11
CS(=O)(=O)N1CCN(c2ccc(NC(=O)c3ccc([N+](=O)[O-])o3)cc2)CC1,-11%,1%,0%,5%,u,-81*
O=C(COC(=O)c1ccccc1Br)NCCC1=CCCCC1,5%,x,3%,20%,2%,-3
O=C(COC(=O)Cn1cc(C(F)(F)F)ccc1=O)Nc1ccccc1,15%,2%,-1%,1%,-22%,-16
O=C1c2ccccc2C(=O)N1CCCc1c[nH]c2ccc(Cl)cc12,6%,-2%,0%,18µM*,10%,-11
CC1(C(=O)N/N=C/c2ccc([N+](=O)[O-])o2)CC1(Br)Br (centres undefined),29%,-5%,-1%,11%,-8%,-90*
COc1ccc(/C=C(/NC(=O)c2ccco2)C(=O)N2CCCCC2)cc1,x,14µM*,0%,5%,-1%,-13
COc1ccc(-c2noc(CSc3nnc(-c4ccncc4)n3-c3ccc(C)cc3)n2)cc1OC,x,1%,x,x,x,x
Cc1ccc(S(=O)(=O)N2CCN(c3nc(-n4c(=O)[nH]c5ccccc54)nc4ccccc34)CC2)cc1,x,-22%,x,x,x,x
COc1ccc(-c2cn3c(n2)sc2cc(C(=O)NC4CCCCCC4)ccc23)cc1,x,-15%,x,x,x,x
O=C(Nc1cccc(C(F)(F)F)c1)c1cc(S(=O)(=O)N2CCCC2)c[nH]1,x,-27%,x,x,x,x
COC(=O)[C@H](C)NS(=O)(=O)C1CC1,x,0%,x,x,x,x

# Bioassay records (PubChem)
